PKM2 activator: PKM2 (human) enzyme activation. P14618. purified PKM2, Kinase-Glo ATP luminescence, activation; response scale: 0% is enzyme alone, no compound. Potency, µM (series often up to 57.5 µM), usual class: activators. 260,000 compounds, 0.34% hits. AID 1631; active = well fitted activation curve with a large enough effect; inconclusive = small, poorly fitted or top-dose-only effect; inactive = no such curve, though single readings can be large or run the other way; also: nearly all actives have a fitted effect of over 55% in size
Target sequence (P14618 whole entry, looked up): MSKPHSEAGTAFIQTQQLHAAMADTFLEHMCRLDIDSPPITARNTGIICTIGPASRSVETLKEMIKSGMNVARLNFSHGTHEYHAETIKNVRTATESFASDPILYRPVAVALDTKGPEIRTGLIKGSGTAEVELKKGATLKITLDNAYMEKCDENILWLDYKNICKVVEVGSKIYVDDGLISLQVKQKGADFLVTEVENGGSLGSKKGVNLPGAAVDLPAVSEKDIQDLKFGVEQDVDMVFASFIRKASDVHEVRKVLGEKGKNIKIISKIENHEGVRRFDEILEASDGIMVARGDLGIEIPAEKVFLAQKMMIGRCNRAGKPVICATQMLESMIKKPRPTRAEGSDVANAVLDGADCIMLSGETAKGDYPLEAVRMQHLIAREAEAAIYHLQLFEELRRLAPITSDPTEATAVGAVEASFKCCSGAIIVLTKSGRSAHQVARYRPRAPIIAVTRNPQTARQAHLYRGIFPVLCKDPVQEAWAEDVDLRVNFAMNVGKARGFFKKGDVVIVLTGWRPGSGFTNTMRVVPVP
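hPK-M2, >95% pure; 0.1 mM ADP / 0.5 mM PEP final; imidazole pH7.2 buffer w/ 7 mM MgCl2, 50 mM KCl; 1 h RT; Kinase-Glo lum. Intermediate enzyme activity for dual inhibitor/activator qHTS.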
MBNL1-CUG inh: MBNL1-poly(CUG) RNA binding inhibition; Q9NR56; TR-FRET MBNL1-His/biotin-(CUG)12 binding, 665/545 ratio; Potency, µM (doses to about 57.5 µM), hits mostly inhibitors; 280,000 compounds, 0.036% hits; AID 2675; active = well fitted inhibition curve with a large enough effect in the signal ratio, with a control signal flat, not every such curve was filed as active; inconclusive = small, poorly fitted or top-dose-only effect, or effect the other way, or a change in a side signal; inactive = no such curve, though single readings can be large or run the other way; the % refers to the signal ratio
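His-tagged MBNL1 binding to biotinylated (CUG)12 RNA was measured by TR-FRET using terbium anti-His antibody (0.055 ng/ul final) and streptavidin-XL665 (5 nM final). Compounds were titrated 92 nM to 58 uM; 60 min at room temperature.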
CtBP-E1A blk: blocks the CtBP interaction with E1A; AID 651724; AlphaScreen GST-E1A/His-CtBP binding, 1536-well; hits give low values; 340,000 compounds, 0.49% hits; activity change, % (test concentration not listed)
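AlphaScreen with 125 nM GST-E1A and 125 nM His-CtBP (5X stocks) in Tris pH 8.0, 300 mM NaCl, BSA, Tween 20, TCEP. Compounds preincubated 2 h at 37 deg C, then glutathione donor/nickel acceptor beads added for 1 h at 37 deg C in dark.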
Six1-Eya2 inh: Six1/Eya2 interaction inhibition | Q15475+O00167 | AID 651725 | AlphaScreen GST-Six1/His-Eya2 binding, biochemical; hits give low values | activity change, % (concentration not given with the values) | 360,000 compounds, 0.56% hits
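Compounds are tested against tagged Six1 and Eya2 proteins bridged by glutathione donor and nickel acceptor beads; after a one-hour incubation at 37 °C without light, AlphaScreen emission is recorded.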
Of the large screens only hits and unclear results are named; the others gave an inactive call. Rows were chosen to be rich in hits. Some 0.93% of all compounds tested hit in one or more screens of this group. Rule as the data show it, unless noted: active = activity change below about -65%; inconclusive = mostly about -30% to -63%; inactive = weaker than that.

COC(=O)N1C2CC3(C)CC(=O)CC1(C)C3c1ccccc12 (configuration not stated)	none (no result: MBNL1-CUG inh, CtBP-E1A blk, Six1-Eya2 inh)
C#Cc1ccc(NC(=O)C2(C)CCN2C(=O)CC(c2ccccc2)c2ccccc2)cc1 (configuration not stated)	none (no result: PKM2 activator, MBNL1-CUG inh)
CCOc1cccc(/C=N/NC(=O)c2ccc3c(c2)OCCO3)c1O	MBNL1-CUG inh inconclusive, CtBP-E1A blk -87, Six1-Eya2 inh inconclusive (no result: PKM2 activator)
COc1ccc2nc(-c3ccccn3)[nH]c2c1	none
CC(C)(C)NC(=O)C(c1ccccc1F)n1c(=O)c(-c2cc3ccccc3[nH]2)nc2ccccc21 (configuration not stated)	none (no result: PKM2 activator, MBNL1-CUG inh)
CCOc1cccc(/C=N/NC(=O)c2cc(-c3cccn3C)n[nH]2)c1O	CtBP-E1A blk -85, Six1-Eya2 inh -87
Cc1ccc(C)c(-n2cc(CNCCc3cnccn3)c(-c3ccccc3)n2)c1	none (no result: CtBP-E1A blk)
CC(C)C(=O)NNC(=O)c1ccccn1	MBNL1-CUG inh inconclusive, Six1-Eya2 inh inconclusive
c1ccc(-c2nc(-c3ccccn3)nc(-c3ccccn3)n2)nc1	CtBP-E1A blk inconclusive, Six1-Eya2 inh inconclusive
CC(C)(C)C1=CC(=Nc2ccccc2N)C=C(C(C)(C)C)C1=O	CtBP-E1A blk -79, Six1-Eya2 inh -81 (no result: MBNL1-CUG inh)
O=C(N/N=C/c1cc([N+](=O)[O-])ccc1O)C1CC1	MBNL1-CUG inh inconclusive, Six1-Eya2 inh -85
c1ccc2c(c1)ncn2Cc1nnc2sc(-c3ccncc3)nn12	PKM2 activator 8.9µM
O=C(O)CCSc1nc2ccccc2s1	none
COc1ncc(-c2ccc(N3C(c4ccc([N+](=O)[O-])cc4)=Cc4ccccc4C3CC(C)=O)cc2)cn1 (configuration not stated)	none (no result: PKM2 activator, MBNL1-CUG inh)
COc1ccc(F)cc1S(=O)(=O)n1nnc2ccccc21	CtBP-E1A blk inconclusive, Six1-Eya2 inh -68
Nc1nc(-c2ccccc2)c(-c2ccc([N+](=O)[O-])cc2)s1	PKM2 activator 20µM, MBNL1-CUG inh inconclusive
c1ccc(CSc2ncnc3ccccc23)cc1	none
CCOc1ccc(OCCCC(=O)NNC(=O)c2ccncc2)cc1	none (no result: PKM2 activator, MBNL1-CUG inh)
O=[N+]([O-])c1ccc(Sc2cccc[n+]2[O-])c2nonc12	MBNL1-CUG inh inconclusive, CtBP-E1A blk -68, Six1-Eya2 inh -68
Cc1cc(Oc2ccc(Cl)cc2)nc(-c2ccccn2)n1	none
COc1cccc(/C=N/NC(=O)CNC(=O)c2ccncc2)c1O	none (no result: CtBP-E1A blk)
COc1ccccc1-c1csc(C(C)(O)c2ccccc2)n1 (configuration not stated)	none (no result: PKM2 activator, MBNL1-CUG inh)
CC1Cc2ccccc2N1C(=O)COC(=O)/C=C/c1cccc(F)c1 (configuration not stated)	CtBP-E1A blk -90 (no result: PKM2 activator, MBNL1-CUG inh)
O=C1NC(Cc2ccccc2)c2nc3ccc(F)cc3c(=O)n2-c2ncccc21 (configuration not stated)	none (no result: PKM2 activator, MBNL1-CUG inh)
COC(=O)[C@H]1C[C@H](OC(=O)NCc2ccccc2F)[C@@]2(O)CN(S(=O)(=O)c3ccc(C)cc3)CC2[C@H]1C(=O)OC (some centres not stated)	none (no result: PKM2 activator, MBNL1-CUG inh)
O=C(CNC(=O)c1ccco1)N/N=C/c1ccccc1[N+](=O)[O-]	MBNL1-CUG inh inconclusive
Nc1c(SCCC(=O)O)ccc2c1C(=O)c1ccccc1C2=O	MBNL1-CUG inh inconclusive, Six1-Eya2 inh -67 (no result: PKM2 activator)
CCCCc1nc2c(c3c1C[C@H](C)OC3)CN(C(=O)Nc1ccc(OC)cc1)CC2	none (no result: MBNL1-CUG inh, CtBP-E1A blk, Six1-Eya2 inh)
COc1cc(/C=C/[N+](=O)[O-])ccc1OCc1cccc(C(=O)O)c1	PKM2 activator inconclusive, Six1-Eya2 inh -76
COc1ccccc1NC(=O)CSc1ccc2nnc(-c3cccnc3)n2n1	CtBP-E1A blk -77, Six1-Eya2 inh -70
COc1cc(C=NO)nc(-c2ccccn2)c1	Six1-Eya2 inh -92 (no result: PKM2 activator, MBNL1-CUG inh)
Cc1ccc(-c2cn(C[C@H]3CC[C@@H]([C@@H]4CC[C@H](Cn5cc(-c6ccc(C)cc6)nn5)O4)O3)nn2)cc1	none
CCOCc1nc(N)nc(N)c1-c1cccc(Cl)c1	none (no result: PKM2 activator, MBNL1-CUG inh)

Bioassay records deposited in PubChem BioAssay by National Center for Advancing Translational Sciences (NCATS).
